Source: the supplement of paper PMC5499739
In all, about 16,000 sequences were measured (“Z-score”: median about -0.37, highest 2% from about 3.1 on). The sample as a whole holds a higher share of the highest values than the screen did.

system: RBM10 RRM1-ZnF-RRM2 (GST-tagged construct); assay: RNAcompete 7-mer binding Z-score; higher = stronger binding preference
In short: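 In 1 ml Hepes pH 7.8 buffer with KCl, NaCl, glycerol, DTT, BSA and glutathione Sepharose beads, GST-tagged RBM10 constructs (20 pmol) were incubated for 30 min at 4°C with 1.5 nmol of a designed pool of 241 399 RNAs up to 41 nt. Four 2-min washes at 4°C followed, and bound RNA was detected by microarray hybridisation. Heptamer motif enrichment was expressed as a one-sided Z-score across probes containing each motif.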

Sequence	RNAcompete 7-mer binding Z-score
AGAGGGA	2.16
CACGAAA	-0.366
AGGCCCG	-0.759
GAACCUG	-0.683
GCGGGGG	3.51
GCGGGGC	2.5
GAGCGAG	3.3
UGAGGUA	1.87
UAGGGUA	4.16
CAUGGAA	1.36
GUUGAGU	0.57
AUGACCC	-0.57
UCGGGUU	0.916
CCGUUGG	0.228
ACUAGAA	-0.187
AAGGGUA	4.27
GUUCUAC	-0.759
GUGUGGG	3.75
UGGGCGC	0.989
GAGGUGG	3.37
UGAUAUA	-0.366
CGCAAAG	-0.22
UGGGAAG	3.99

Sequence	RNAcompete 7-mer binding Z-score
AAAAUUU	-0.544
GCAUCGA	-0.22
GUGGCGG	3.22
GACAAGC	-0.0233
GGGUAGC	2.69
GGGGAUG	3.68
CGAGGGU	3.55
AGUAUGC	0.0204
CCUCGGC	-0.701
UGGCUAU	-0.00148
AUGUGGG	3.6
CAGGGAA	3.07
ACAGAUU	-0.242
GGGUGUA	3.09
ACAGGAG	2.7
AGGGAUA	4.38
AAGGGAG	4.04
GCGGGAG	2.64
AGGGAUG	4.22
CCGAUUG	-0.606
AAGGGGA	4.44
UAAGGAA	1.66
UGGGUAC	2.59

Sequence	RNAcompete 7-mer binding Z-score
CCAUUUU	-1.08
UACCGAA	-0.428
GACGGGG	2.79
UCUAGCA	-0.712
CGGGUGU	1.83
GAAGUCG	0.428
CUCGAAA	-0.493
GGGGGUG	3.43
UCUUAUU	-0.803
CGUAUGU	-0.337
AUGUAGA	0.243
CCGCUAC	-0.868
GGGGGGU	3.13
CGAAGUU	-0.235
CAUGUGU	-0.151
UGGGUUA	2.83
CGUAAGG	0.844
AGUGGCA	1.68
UGCGCUG	-0.103
AUUCCCC	-0.613
CUUGGUC	-0.821
AUGGUGA	2.09
GAGGGUU	2.88

Sequence	RNAcompete 7-mer binding Z-score
AUAAGUU	-0.249
AAGGGCU	1.39
GGUGAGA	2.68
GAUCCAG	0.0641
GGGGUCA	3
GAGGAAG	3.52
AAAGGCU	0.796
GGUGUCG	1.21
CCGCAUA	-0.817
CCAUAGA	-0.464
UAUGAAC	-0.195
GGGGGUU	3.29
GUGGGCC	1.58
CCUAUAU	-0.799
AUGGAGA	2.59
UCAUAUC	-0.613
UAGGGGC	2.34
GGUGGGG	4.34
CUAGGGG	1.97
GGAUUGU	0.822
GUUCUCU	-0.788
UCGGUUG	0.286
